Assay results taken from PubChem BioAssay (Tox21).
Several values for one entry are separate records, joined by “and”; a condition that tells them apart may be missing. Identical values can stand only once. Results filed as inconclusive are left out. Where a call stands in place of a potency, no number is given. The source holds several records for some structures; these can differ, active in one and inactive in another. Activity calls are given as the source filed them. Unless noted, the call rests on the fitted dose curve; in most records, active means well fitted curve in the direction sought with a large enough effect in the repeat runs; inconclusive means weak or mixed curves; inactive means no such curve, though single readings can be large; an effect the other way counts as inactive or inconclusive.

Key:
[1] = qHTS assay to identify small molecule agonists of the peroxisome proliferator-activated receptor delta (PPARd) signaling pathway - cell viability counter screen (AID 743211); further: nearly all actives have a fitted effect of over 55% in size; further: potency means the concentration at half of the fitted maximal effect
Method in brief: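 Read-out: CellTiter-Glo luminescence, 30 min RT, measured in the same wells as the beta-lactamase reporter. Cells: GeneBLAzer PPAR delta UAS-bla HEK293H, 3000 cells/well, compound exposure 17 h at 37C.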

[2] = molecular target: Peroxisome proliferator-activated receptor delta (Homo sapiens) (UniProt Q03181); assay: qHTS assay to identify small molecule agonists of the peroxisome proliferator-activated receptor delta (PPARd) signaling pathway (AID 743212; calls by dose curve)
Chain of Peroxisome proliferator-activated receptor delta (Homo sapiens) (Q03181 whole entry, looked up): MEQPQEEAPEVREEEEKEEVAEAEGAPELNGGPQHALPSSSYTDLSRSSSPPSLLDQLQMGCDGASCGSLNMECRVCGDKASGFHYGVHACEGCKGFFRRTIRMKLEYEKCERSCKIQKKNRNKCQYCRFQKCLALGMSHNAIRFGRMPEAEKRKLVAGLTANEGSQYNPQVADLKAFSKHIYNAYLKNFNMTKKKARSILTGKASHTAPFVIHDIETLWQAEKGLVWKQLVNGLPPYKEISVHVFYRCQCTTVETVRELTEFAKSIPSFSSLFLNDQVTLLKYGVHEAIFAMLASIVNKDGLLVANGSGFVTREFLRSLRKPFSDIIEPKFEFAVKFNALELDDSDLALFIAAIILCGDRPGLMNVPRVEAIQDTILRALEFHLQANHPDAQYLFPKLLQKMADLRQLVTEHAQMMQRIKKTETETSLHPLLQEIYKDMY
Method in brief: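 Quantitative high-throughput agonist screen in a HEK293H beta-lactamase reporter line under UAS control. Compounds in DMSO, at 37 C. Fluorescence read after 2 h with FRET substrate at room temperature.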

[3] = qHTS assay to identify small molecule antagonists of the peroxisome proliferator-activated receptor delta (PPARd) signaling pathway - cell viability counter screen (AID 743213); further: nearly all actives have a fitted effect of over 50% in size; further: potency means the concentration at half of the fitted maximal effect
Method in brief: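 PPARd-bla HEK293H cells were treated with compounds plus agonist L165041 (300 nM final) for 17 h at 37 C. Viability was then read in the same wells by CellTiter-Glo luminescence after 30 min at room temperature.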

[4] = molecular target: Peroxisome proliferator-activated receptor delta (Homo sapiens) (UniProt Q03181); assay: qHTS assay to identify small molecule antagonists of the peroxisome proliferator-activated receptor delta (PPARd) signaling pathway (AID 743215; active means well fitted inhibition curve with a large enough effect in the signal ratio in the repeat runs, not every such curve was filed as active; the % refers to the signal ratio;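 further: cells stimulated with agonist L165041 at 300 nM final during compound exposure; series mostly up to about 62 µM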)
Method in brief: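 PPARd-bla HEK293H cells (UAS-bla reporter) preincubated 5 h, then given compound plus 300 nM final L165041 agonist for 17 h at 37 C. Beta-lactamase activity read by LiveBLAzer B/G FRET substrate fluorescence after 2 h at room temperature.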

[5] = qHTS assay to identify small molecule agonists of the farnesoid-X-receptor (FXR) signaling pathway - cell viability counter screen (AID 743218); further: nearly all actives have a fitted effect of over 45% in size; further: potency means the concentration at half of the fitted maximal effect
Method in brief: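 FXR-UAS-bla HEK 293T cells exposed to compounds for 16 h at 37C. Cytotoxicity read in the same wells by CellTiter-Glo luminescence after 30 min at room temperature, following the beta-lactamase FRET read.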

[6] = qHTS assay to identify small molecule antagonists of the farnesoid-X-receptor (FXR) signaling pathway - cell viability counter screen (AID 743221; active means well fitted cell-killing curve with a large enough effect in the repeat runs, not every such curve was filed as active; further: nearly all actives have a fitted effect of over 50% in size)
Method in brief: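 HEK 293T FXR-bla cells, 5 h pre-incubation; compound + CDCA 50 uM final, 16 h, 37 C; beta-lactamase FRET read first, then CellTiter-Glo luminescence, 30 min RT.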

[7] = molecular target: Vitamin D3 receptor (Homo sapiens) (UniProt P11473); assay: qHTS assay to identify small molecule agonists of the vitamin D receptor (VDR) signaling pathway (AID 743222; calls by dose curve)
Chain of Vitamin D3 receptor (Homo sapiens) (P11473 whole entry, looked up): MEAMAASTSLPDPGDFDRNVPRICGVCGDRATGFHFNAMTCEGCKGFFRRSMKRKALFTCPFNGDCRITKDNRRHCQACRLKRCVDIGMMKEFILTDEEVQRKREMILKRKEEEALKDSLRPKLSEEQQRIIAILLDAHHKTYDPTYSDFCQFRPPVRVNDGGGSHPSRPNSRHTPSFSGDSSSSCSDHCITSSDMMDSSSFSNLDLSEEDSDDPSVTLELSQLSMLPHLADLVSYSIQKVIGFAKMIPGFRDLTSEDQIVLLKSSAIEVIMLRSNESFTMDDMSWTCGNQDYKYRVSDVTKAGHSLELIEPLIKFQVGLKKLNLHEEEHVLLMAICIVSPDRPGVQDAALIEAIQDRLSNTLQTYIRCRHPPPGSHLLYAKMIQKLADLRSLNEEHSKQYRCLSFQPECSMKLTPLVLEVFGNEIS
Method in brief: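 VDR-bla cells plated 4 h at 37 C, then exposed to compounds for 16 h at 37 C. Beta-lactamase reporter activity measured by fluorescence after 2 h room-temperature loading with LiveBLAzer B/G FRET substrate.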

[8] = molecular target: Vitamin D3 receptor (Homo sapiens) (UniProt P11473); assay: qHTS assay to identify small molecule antagonists of the vitamin D receptor (VDR) signaling pathway (AID 743223; active means well fitted inhibition curve with a large enough effect in the signal ratio in the repeat runs, not every such curve was filed as active; the % refers to the signal ratio)
Method in brief: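 Beta-lactamase reporter read-out: FRET substrate fluorescence after 2 h at room temperature, following 16 h exposure of VDR-bla cells to test compound plus 3 nM (final) 1alpha,25-dihydroxyvitamin D3 agonist at 37C.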

[9] = molecular target: Bile acid receptor (Homo sapiens) (UniProt Q96RI1); assay: qHTS assay to identify small molecule agonists of the farnesoid-X-receptor (FXR) signaling pathway (AID 743220; active means well fitted activation curve with a large enough effect in the signal ratio in the repeat runs, not every such curve was filed as active; the % refers to the signal ratio)
Chain of Bile acid receptor (Homo sapiens) (Q96RI1 whole entry, looked up): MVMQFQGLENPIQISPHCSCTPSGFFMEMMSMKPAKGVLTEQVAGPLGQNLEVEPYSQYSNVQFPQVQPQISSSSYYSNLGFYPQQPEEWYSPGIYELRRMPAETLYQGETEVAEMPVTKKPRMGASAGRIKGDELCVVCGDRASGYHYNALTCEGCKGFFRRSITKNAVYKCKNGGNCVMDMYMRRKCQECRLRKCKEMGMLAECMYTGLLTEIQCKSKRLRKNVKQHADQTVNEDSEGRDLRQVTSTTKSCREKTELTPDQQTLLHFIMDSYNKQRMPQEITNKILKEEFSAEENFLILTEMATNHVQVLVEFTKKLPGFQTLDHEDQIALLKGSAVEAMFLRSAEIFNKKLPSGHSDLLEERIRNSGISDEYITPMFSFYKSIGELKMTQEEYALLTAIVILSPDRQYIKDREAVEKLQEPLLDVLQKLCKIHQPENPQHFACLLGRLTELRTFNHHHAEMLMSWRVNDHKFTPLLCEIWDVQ
Method in brief: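 Beta-lactamase reporter under UAS control in GeneBLAzer FXR HEK 293T cells (5000/well) measured with LiveBLAzer FRET substrate after 2 h at room temperature. Compound exposure lasted 16 h at 37C.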

[10] = molecular target: Bile acid receptor (Homo sapiens) (UniProt Q96RI1); assay: qHTS assay to identify small molecule antagonists of the farnesoid-X-receptor (FXR) signaling pathway (AID 743217; active means well fitted inhibition curve with a large enough effect in the signal ratio in the repeat runs, not every such curve was filed as active; the % refers to the signal ratio)
Method in brief: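 FXR-UAS-bla HEK 293T cells (beta-lactamase reporter) given compound plus chenodeoxycholic acid (50 uM final), 16 h at 37C. LiveBLAzer B/G FRET substrate added for 2 h at room temperature; fluorescence read.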

O=C1Nc2ccccc2C1(c1ccc(O)cc1)c1ccc(O)cc1
Potency [1]: inactive
Potency [2]: inactive
Potency [3]: inactive
Potency [4]: inactive
Potency [5]: inactive
Potency [6]: inactive
Potency [7]: inactive
Potency [8]: inactive

Cc1cccc2n[nH]nc12
Potency [1]: inactive
Potency [2]: inactive
Potency [3]: inactive
Potency [4]: inactive
Potency [5]: inactive
Potency [6]: inactive
Potency [7]: inactive
Potency [8]: inactive

O=C(Cl)c1cccc(C(=O)Cl)c1
Potency [1]: inactive
Potency [2]: inactive
Potency [3]: inactive
Potency [4]: inactive
Potency [6]: inactive
Potency [7]: inactive
Potency [8]: inactive

NC12CC3CC(CC(C3)C1)C2
Potency [1]: inactive
Potency [2]: inactive
Potency [3]: inactive
Potency [4]: inactive
Potency [5]: inactive
Potency [6]: inactive
Potency [7]: inactive

Cc1cc(Cc2cc(C)cc(C(C)(C)C)c2O)c(O)c(C(C)(C)C)c1
Potency [1]: 17.5 µM (active) and 15.5 µM (active)
Potency [2]: inactive
Potency [3]: 13.9 µM (active) and 15.5 µM (active)
Potency [5]: 21.9 µM (active)
Potency [9]: inactive
Potency [6]: inactive
Potency [7]: inactive

CC[C@]1(O)C[C@@H]2CN(CCc3c([nH]c4ccccc34)[C@@](C(=O)OC)(c3cc4c(cc3OC)N(C)[C@H]3[C@@](O)(C(=O)OC)[C@H](OC(C)=O)[C@]5(CC)C=CCN6CC[C@]43[C@@H]65)C2)C1
Potency [1]: inactive
Potency [2]: inactive
Potency [3]: inactive
Potency [4]: inactive
Potency [6]: inactive
Potency [7]: inactive
Potency [8]: inactive

COC(=O)c1cccc(C(=O)OC)c1
Potency [1]: inactive
Potency [2]: inactive
Potency [3]: inactive
Potency [4]: inactive
Potency [6]: inactive
Potency [7]: inactive
Potency [8]: inactive

CCN1CCCC1CNC(=O)c1cc(S(=O)(=O)CC)c(N)cc1OC (stereo unspecified)
Potency [1]: inactive
Potency [2]: inactive
Potency [3]: inactive
Potency [4]: inactive
Potency [6]: inactive
Potency [7]: inactive
Potency [8]: inactive

C=CC(=O)OCCCCCCCC
Potency [1]: inactive
Potency [2]: inactive
Potency [3]: inactive
Potency [4]: inactive
Potency [5]: inactive
Potency [6]: inactive
Potency [7]: inactive
Potency [8]: inactive

Cc1occc(=O)c1OC(=O)C(C)C
Potency [1]: inactive
Potency [2]: inactive
Potency [3]: inactive
Potency [4]: inactive
Potency [5]: inactive
Potency [6]: inactive
Potency [7]: inactive

c1ccc2n[nH]nc2c1
Potency [1]: inactive
Potency [2]: inactive
Potency [3]: inactive and 38.9 µM (active)
Potency [4]: inactive
Potency [5]: inactive
Potency [6]: inactive

COc1nc(C)nc(Cl)c1NC1=NCCN1
Potency [1]: inactive
Potency [2]: inactive
Potency [3]: inactive
Potency [4]: inactive
Potency [5]: inactive
Potency [6]: inactive
Potency [7]: inactive
Potency [8]: inactive

COC(c1ccccc1)(c1ccccc1)[C@H](Oc1nc(C)cc(C)n1)C(=O)O
Potency [1]: inactive
Potency [2]: inactive
Potency [3]: inactive
Potency [10]: inactive
Potency [5]: inactive
Potency [9]: inactive
Potency [6]: inactive
Potency [7]: inactive
Potency [8]: inactive
